In publication PMC7862700, “An all-to-all approach to the identification of sequence-specific readers for epigenetic DNA modifications on cytosine”:

Assays:
Experiment in all cases: DAPPL (digital affinity profiling via proximity ligation, sequencing); 10 mM Tris-HCl pH 7.5, 50 mM NaCl, 1 mM DTT, 4% glycerol, room temperature, 30 min; GST-TFs on glutathione beads, 16-mer random dsDNA library, 0.1% formaldehyde crosslink after washing; high values mean tight binding
FLI1 = target: T1, FLI1 (Homo sapiens, UniProt Q01543 1-452); conditions: protein: recombinant; tags: N-terminal GST; dsDNA, one strand shown
T1 sequence: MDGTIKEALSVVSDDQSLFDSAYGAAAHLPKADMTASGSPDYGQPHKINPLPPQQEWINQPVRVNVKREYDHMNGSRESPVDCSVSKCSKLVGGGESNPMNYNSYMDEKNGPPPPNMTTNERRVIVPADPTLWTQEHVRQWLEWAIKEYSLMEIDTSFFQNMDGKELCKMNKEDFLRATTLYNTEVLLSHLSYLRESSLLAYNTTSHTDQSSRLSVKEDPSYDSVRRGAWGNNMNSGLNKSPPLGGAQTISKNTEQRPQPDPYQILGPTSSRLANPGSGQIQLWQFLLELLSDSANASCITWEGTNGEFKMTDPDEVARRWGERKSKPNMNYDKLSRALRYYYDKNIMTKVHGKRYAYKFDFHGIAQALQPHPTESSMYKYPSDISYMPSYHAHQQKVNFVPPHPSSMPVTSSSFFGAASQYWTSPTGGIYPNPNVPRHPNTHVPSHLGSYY
Procedure, shortened: (§1)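 Pools of DNA-barcoded human transcription factors, expressed in yeast as GST fusions on glutathione beads and combined with a tag-only sample, were incubated with 200 nmole of a 16-mer random double-stranded DNA library. Incubation took 30 min at room temperature in Tris/NaCl/DTT/glycerol buffer and was followed by washing, 0.1% formaldehyde crosslinking, proximity ligation (BsaI/T4 ligase, 1 h, 37 °C), PCR amplification and sequencing on an Illumina NextSeq500. Binding signal is the ratio of a hexamer's read frequency for a factor to its frequency for the tag-only sample.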

ELK1 = target: T2, ELK1 (Homo sapiens, UniProt P19419 1-428); conditions: protein: recombinant; tags: N-terminal GST; dsDNA, one strand shown
T2 sequence: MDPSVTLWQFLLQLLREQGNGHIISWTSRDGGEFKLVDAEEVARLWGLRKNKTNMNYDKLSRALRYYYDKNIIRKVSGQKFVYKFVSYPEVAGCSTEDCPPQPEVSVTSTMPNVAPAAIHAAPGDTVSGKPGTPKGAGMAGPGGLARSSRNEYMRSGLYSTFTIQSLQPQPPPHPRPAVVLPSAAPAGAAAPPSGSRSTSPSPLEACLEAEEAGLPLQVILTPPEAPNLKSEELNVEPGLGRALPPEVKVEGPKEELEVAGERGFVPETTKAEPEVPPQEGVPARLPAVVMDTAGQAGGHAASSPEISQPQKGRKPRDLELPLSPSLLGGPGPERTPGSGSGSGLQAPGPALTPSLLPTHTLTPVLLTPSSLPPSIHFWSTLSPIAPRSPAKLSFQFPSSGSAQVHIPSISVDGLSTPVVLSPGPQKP
Procedure, shortened: as §1

GABPA = target: T3, GABPA (Homo sapiens, UniProt Q06546 1-454); conditions: protein: recombinant; tags: N-terminal GST; dsDNA, one strand shown
T3 sequence: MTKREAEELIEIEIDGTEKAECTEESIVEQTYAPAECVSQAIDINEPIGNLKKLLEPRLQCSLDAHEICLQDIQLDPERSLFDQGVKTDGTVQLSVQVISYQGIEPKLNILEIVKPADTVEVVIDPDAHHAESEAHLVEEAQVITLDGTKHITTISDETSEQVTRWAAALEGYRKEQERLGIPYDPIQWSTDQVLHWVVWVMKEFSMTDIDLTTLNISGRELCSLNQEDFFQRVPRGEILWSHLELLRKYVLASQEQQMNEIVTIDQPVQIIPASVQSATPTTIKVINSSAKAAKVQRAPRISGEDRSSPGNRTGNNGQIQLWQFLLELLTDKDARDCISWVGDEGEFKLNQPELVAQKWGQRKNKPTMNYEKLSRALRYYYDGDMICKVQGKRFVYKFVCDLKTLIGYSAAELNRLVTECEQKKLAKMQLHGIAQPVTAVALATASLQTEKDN
Procedure, shortened: as §1

ERG = target: T4, ERG (Homo sapiens, UniProt P11308 1-479); conditions: protein: recombinant; tags: N-terminal GST; dsDNA, one strand shown
T4 sequence: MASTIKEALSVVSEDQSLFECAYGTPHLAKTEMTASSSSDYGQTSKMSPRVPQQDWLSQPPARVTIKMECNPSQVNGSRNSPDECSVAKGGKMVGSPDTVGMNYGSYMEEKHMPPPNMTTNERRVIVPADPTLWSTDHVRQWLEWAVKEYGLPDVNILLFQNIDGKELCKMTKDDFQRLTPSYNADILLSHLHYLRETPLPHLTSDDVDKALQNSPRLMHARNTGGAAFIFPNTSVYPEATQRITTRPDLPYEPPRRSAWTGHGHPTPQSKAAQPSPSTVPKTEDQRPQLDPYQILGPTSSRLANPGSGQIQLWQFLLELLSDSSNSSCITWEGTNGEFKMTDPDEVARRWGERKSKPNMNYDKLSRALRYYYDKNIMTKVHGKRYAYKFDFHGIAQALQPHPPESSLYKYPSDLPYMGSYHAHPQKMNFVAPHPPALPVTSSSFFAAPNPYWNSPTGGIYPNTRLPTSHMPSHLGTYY
Procedure, shortened: as §1

ELF1 = ELF1 (Homo sapiens, UniProt P32519 1-619); conditions: protein: recombinant; tags: N-terminal GST; dsDNA, one strand shown
Procedure, shortened: as §1

EHF = target: T5, EHF (Homo sapiens, UniProt Q9NZC4 1-300); conditions: protein: recombinant; tags: N-terminal GST; dsDNA, one strand shown
T5 sequence: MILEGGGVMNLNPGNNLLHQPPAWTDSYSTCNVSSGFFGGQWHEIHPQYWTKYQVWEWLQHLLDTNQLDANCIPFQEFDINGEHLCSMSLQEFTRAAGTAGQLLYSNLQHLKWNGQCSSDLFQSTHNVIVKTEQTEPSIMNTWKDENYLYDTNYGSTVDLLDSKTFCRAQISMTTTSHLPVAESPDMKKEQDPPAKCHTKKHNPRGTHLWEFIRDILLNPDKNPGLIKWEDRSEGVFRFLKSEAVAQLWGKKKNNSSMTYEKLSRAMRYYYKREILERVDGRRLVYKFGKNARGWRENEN
Procedure, shortened: as §1

SPI1 = SPI1 (Homo sapiens, UniProt P17947 1-270); conditions: protein: recombinant; tags: N-terminal GST; dsDNA, one strand shown
Procedure, shortened: as §1

SPIB = SPIB (Homo sapiens, UniProt Q01892 1-262); conditions: protein: recombinant; tags: N-terminal GST; dsDNA, one strand shown
Procedure, shortened: as §1

ELK3 = target: T6, ELK3 (Homo sapiens, UniProt P41970 1-407); conditions: protein: recombinant; tags: N-terminal GST; dsDNA, one strand shown
T6 sequence: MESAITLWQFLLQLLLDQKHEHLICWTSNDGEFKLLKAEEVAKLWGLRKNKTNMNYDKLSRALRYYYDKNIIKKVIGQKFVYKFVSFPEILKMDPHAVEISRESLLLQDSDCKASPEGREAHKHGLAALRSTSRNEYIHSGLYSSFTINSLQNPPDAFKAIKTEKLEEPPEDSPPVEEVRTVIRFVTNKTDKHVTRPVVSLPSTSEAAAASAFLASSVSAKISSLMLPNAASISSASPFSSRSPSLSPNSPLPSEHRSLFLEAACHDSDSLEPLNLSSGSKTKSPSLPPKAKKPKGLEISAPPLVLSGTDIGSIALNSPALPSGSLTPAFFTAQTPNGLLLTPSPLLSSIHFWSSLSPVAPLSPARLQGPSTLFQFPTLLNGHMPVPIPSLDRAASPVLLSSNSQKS
Procedure, shortened: as §1

FEV = target: T7, FEV (Homo sapiens, UniProt Q99581 1-238); conditions: protein: recombinant; tags: N-terminal GST; dsDNA, one strand shown
T7 sequence: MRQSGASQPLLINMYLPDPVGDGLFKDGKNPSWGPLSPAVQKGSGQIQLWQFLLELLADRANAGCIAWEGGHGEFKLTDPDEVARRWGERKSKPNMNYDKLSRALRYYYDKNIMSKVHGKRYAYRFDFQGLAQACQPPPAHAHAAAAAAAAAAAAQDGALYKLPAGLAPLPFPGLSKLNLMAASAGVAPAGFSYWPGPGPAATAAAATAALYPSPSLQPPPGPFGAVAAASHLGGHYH
Procedure, shortened: as §1

ETV5 = ETV5 (Homo sapiens, UniProt P41161 1-510); conditions: protein: recombinant; tags: N-terminal GST; dsDNA, one strand shown
Procedure, shortened: as §1

HSF1 = HSF1 (Homo sapiens, UniProt Q00613 1-529); conditions: protein: recombinant; tags: N-terminal GST; chain copies: 3; dsDNA, one strand shown
Procedure, shortened: as §1

SPIC = target: T8, SPIC (Homo sapiens, UniProt Q8N5J4 1-248); conditions: protein: recombinant; tags: N-terminal GST; dsDNA, one strand shown
T8 sequence: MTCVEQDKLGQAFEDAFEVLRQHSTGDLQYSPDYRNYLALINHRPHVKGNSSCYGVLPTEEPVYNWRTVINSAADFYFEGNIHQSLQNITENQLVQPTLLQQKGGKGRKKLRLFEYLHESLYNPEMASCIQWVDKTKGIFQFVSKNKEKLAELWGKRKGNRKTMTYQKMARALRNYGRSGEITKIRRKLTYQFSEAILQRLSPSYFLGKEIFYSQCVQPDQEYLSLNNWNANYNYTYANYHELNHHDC
Procedure, shortened: as §1

ELF4 = ELF4 (Homo sapiens, UniProt Q99607 1-663); conditions: protein: recombinant; tags: N-terminal GST; dsDNA, one strand shown
Procedure, shortened: as §1

ELK4 = target: T9, ELK4 (Homo sapiens, UniProt P28324-2 1-405); conditions: protein: recombinant; tags: N-terminal GST; dsDNA, one strand shown
T9 sequence: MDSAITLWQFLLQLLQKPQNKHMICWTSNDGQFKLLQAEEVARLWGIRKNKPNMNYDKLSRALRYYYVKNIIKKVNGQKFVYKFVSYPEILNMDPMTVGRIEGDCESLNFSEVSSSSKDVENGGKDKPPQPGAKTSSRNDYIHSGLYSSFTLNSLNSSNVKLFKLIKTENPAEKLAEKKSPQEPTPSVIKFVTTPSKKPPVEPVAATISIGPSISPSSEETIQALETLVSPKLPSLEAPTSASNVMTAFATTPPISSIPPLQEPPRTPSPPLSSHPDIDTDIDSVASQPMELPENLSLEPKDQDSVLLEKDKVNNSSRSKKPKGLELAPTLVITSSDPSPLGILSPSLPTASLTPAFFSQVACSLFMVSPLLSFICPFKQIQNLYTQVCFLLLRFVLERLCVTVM
Procedure, shortened: as §1

ETV2 = target: T10, ETV2 (Homo sapiens, UniProt O00321 1-342); conditions: protein: recombinant; tags: N-terminal GST; dsDNA, one strand shown
T10 sequence: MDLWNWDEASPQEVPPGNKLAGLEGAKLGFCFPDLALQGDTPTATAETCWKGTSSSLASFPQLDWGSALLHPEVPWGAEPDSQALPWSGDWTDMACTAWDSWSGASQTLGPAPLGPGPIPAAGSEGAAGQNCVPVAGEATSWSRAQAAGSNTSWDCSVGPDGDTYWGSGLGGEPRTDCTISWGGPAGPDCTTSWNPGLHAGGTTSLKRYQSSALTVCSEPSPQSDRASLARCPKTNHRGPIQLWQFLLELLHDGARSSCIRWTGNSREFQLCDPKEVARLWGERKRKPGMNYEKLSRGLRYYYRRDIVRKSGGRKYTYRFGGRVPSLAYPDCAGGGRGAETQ
Procedure, shortened: as §1

ELF3 = target: T11, ELF3 (Homo sapiens, UniProt P78545 1-371); conditions: protein: recombinant; tags: N-terminal GST; dsDNA, one strand shown
T11 sequence: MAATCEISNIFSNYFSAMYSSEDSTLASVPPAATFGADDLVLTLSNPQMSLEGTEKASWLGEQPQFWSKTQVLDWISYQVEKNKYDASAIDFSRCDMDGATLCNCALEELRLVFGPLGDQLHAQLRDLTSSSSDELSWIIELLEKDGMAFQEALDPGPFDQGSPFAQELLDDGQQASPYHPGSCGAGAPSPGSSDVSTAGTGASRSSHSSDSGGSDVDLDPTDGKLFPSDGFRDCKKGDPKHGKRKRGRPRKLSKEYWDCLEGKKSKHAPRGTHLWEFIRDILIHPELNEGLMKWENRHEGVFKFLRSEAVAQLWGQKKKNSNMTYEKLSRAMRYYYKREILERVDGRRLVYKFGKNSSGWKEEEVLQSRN
Procedure, shortened: as §1

CRX = CRX (Homo sapiens, UniProt O43186 1-299); conditions: protein: recombinant; tags: N-terminal GST; dsDNA, one strand shown
Procedure, shortened: as §1

ETV1 = ETV1 (Homo sapiens, UniProt P50549 1-477); conditions: protein: recombinant; tags: N-terminal GST; dsDNA, one strand shown
Procedure, shortened: as §1

Chain of SPIB (Q01892 whole entry): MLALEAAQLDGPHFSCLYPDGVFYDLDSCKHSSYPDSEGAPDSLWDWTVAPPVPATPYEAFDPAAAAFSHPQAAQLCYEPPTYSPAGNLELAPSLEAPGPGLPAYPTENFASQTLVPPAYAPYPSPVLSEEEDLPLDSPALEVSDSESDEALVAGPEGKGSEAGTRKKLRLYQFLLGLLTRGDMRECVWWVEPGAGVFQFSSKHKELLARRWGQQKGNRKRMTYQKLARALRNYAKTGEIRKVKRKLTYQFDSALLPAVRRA
Chain of HSF1 (Q00613 whole entry): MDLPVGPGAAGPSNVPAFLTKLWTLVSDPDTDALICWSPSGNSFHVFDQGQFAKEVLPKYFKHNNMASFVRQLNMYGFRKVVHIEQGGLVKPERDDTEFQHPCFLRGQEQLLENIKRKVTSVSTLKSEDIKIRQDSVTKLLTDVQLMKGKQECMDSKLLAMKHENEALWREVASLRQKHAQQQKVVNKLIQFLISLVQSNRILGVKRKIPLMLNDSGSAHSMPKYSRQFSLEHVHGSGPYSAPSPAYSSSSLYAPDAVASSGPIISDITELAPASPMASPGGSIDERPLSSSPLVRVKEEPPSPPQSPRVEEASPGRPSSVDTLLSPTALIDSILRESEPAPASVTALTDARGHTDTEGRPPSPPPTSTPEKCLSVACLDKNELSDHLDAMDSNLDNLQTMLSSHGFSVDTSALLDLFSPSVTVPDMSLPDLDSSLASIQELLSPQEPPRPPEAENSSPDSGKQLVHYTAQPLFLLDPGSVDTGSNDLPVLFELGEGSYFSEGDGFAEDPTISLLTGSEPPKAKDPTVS
Chain of CRX (O43186 whole entry): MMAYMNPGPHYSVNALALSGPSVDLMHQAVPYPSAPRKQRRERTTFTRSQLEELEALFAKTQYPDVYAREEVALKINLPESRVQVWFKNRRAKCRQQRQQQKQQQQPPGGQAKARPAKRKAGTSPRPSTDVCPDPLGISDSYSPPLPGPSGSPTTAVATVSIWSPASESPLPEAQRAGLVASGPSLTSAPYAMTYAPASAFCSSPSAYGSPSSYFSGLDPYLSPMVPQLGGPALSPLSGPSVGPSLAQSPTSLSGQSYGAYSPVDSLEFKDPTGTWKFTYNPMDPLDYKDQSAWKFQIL
Chain of ETV5 (P41161 whole entry): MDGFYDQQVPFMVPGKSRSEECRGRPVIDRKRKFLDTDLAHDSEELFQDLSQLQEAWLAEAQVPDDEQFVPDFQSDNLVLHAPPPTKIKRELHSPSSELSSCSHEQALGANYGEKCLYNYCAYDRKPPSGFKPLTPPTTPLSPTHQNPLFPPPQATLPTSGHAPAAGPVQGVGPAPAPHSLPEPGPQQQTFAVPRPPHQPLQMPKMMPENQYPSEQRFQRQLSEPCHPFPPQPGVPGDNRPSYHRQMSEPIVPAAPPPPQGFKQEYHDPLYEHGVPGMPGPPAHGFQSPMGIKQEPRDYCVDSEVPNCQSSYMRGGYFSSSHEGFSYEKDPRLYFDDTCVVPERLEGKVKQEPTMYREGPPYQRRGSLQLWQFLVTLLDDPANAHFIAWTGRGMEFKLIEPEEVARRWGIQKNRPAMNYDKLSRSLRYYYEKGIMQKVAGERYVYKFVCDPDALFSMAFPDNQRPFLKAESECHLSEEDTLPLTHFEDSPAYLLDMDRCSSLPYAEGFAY
Chain of ELF1 (P32519 whole entry): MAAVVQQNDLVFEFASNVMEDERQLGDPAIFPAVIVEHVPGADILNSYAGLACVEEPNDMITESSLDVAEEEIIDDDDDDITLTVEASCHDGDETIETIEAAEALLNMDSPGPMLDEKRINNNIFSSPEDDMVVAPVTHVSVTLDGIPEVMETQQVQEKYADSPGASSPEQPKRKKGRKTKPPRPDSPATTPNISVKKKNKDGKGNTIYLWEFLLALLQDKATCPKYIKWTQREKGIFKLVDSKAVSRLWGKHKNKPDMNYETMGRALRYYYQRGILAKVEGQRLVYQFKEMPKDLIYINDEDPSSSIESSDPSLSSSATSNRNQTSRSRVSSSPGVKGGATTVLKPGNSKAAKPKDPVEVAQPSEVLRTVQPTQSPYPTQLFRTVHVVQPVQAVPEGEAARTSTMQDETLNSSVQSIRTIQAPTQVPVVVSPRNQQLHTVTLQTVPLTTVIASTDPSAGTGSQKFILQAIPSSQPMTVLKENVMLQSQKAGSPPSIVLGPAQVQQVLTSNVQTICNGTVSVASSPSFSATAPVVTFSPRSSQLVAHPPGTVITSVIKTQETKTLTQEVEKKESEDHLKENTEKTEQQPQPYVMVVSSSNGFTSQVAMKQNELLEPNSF
Chain of ETV1 (P50549 whole entry): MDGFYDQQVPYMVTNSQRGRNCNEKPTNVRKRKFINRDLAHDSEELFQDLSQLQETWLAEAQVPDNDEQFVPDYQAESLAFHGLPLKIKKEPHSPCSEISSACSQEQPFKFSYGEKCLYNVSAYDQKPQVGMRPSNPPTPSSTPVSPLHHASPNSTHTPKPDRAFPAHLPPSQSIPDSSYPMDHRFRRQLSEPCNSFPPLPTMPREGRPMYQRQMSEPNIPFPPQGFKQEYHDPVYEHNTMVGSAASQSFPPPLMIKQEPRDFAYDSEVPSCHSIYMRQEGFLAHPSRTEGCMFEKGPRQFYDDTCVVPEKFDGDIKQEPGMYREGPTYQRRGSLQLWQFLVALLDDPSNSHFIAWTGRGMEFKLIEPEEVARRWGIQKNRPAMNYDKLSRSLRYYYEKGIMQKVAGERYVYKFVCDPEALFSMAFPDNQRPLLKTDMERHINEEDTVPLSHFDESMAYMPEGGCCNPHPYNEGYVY
Chain of ELF4 (Q99607 whole entry): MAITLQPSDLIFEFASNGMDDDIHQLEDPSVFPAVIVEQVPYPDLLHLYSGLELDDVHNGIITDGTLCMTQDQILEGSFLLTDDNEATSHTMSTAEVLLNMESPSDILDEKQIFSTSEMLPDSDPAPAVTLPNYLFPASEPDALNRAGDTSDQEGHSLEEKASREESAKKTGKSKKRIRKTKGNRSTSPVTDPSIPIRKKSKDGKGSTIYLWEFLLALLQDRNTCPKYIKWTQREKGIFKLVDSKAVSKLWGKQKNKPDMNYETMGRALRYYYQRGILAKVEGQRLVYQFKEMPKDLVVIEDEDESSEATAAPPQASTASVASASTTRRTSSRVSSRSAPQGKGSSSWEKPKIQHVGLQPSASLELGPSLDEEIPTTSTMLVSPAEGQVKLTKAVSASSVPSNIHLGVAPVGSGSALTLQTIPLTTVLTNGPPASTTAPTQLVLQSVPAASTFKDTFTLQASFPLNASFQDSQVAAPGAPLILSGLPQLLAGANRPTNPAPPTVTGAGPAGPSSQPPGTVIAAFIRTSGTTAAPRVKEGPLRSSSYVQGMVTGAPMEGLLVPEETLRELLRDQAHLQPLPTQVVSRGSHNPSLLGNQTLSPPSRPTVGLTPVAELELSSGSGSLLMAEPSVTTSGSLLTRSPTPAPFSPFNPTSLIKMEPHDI

In the case of TCTTCA, the binding signal (FLI1) is reported as 1.43 fold enrichment (6-mer frequency, TF over GST control), the binding signal (ELK1) is reported as 1.19 fold enrichment (6-mer frequency, TF over GST control) and the binding signal (GABPA) is reported as 1.16 fold enrichment (6-mer frequency, TF over GST control). For the same sequence, the binding signal (ERG) was 1.16 fold enrichment (6-mer frequency, TF over GST control), the binding signal (ELF1) was 1.33 fold enrichment (6-mer frequency, TF over GST control) and the binding signal (EHF) was 1.14 fold enrichment (6-mer frequency, TF over GST control). The binding signal (SPI1) was 1.21 fold enrichment (6-mer frequency, TF over GST control), the binding signal (SPIB) was 1.27 fold enrichment (6-mer frequency, TF over GST control) and the binding signal (ELK3) was 1.27 fold enrichment (6-mer frequency, TF over GST control). The binding signal (FEV) was 1.15 fold enrichment (6-mer frequency, TF over GST control), the binding signal (ETV5) was 1.17 fold enrichment (6-mer frequency, TF over GST control) and the binding signal (HSF1) was 1.24 fold enrichment (6-mer frequency, TF over GST control). The binding signal (SPIC) was 1.14 fold enrichment (6-mer frequency, TF over GST control), the binding signal (ELF4) was 1.2 fold enrichment (6-mer frequency, TF over GST control) and the binding signal (ELK4) was 1.07 fold enrichment (6-mer frequency, TF over GST control). The binding signal (ETV2) was 1.18 fold enrichment (6-mer frequency, TF over GST control), the binding signal (ELF3) was 1.46 fold enrichment (6-mer frequency, TF over GST control) and the binding signal (CRX) was 1.14 fold enrichment (6-mer frequency, TF over GST control). For the same sequence, the binding signal (ETV1) was 1.28 fold enrichment (6-mer frequency, TF over GST control).
